Source: the supplement of paper PMC10849652
The full data set covers some 7,900 targets. This sample favours those with a hit. About 0.6% of all pairs of compound and target were hits.

Assays:
Assay in all cases: log2 fold change, soluble protein after heating vs DMSO (PISA); higher = thermal stabilisation; K562 cells, 10 uM, 30 min; active = over 0.2 and 3.5 SD of the protein, either way, in both replicates (recomputed)
IRAK-1-4 Inhibitor I = compound: C1COCCN1CCN2C3=CC=CC=C3N=C2NC(=O)C4=CC(=CC=C4)[N+](=O)[O-] [IRAK-1-4 Inhibitor I]
Procedure, shortened: (§1)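 K562 cells (2×10^6 cells/mL) were treated with 10 μM compound for 30 min, and aliquots were heated for 3 min over 48°C-58°C. Pooled aliquots were extracted in PBS with 0.5% NP-40 at 4°C, and the supernatant after 21,000xg for 90 min was measured by TMTpro 16plex LC-MS/MS with channel sums equalised. Reported thermal stability, relative to control samples and from duplicates, is a log2 fold change.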

ibrutinib = compound: C=CC(=O)N1CCC[C@@H](n2nc(-c3ccc(Oc4ccccc4)cc3)c3c(N)ncnc32)C1 [ibrutinib]
Procedure, shortened: as §1

[1] = compound: CC(=O)c1cnc2ccc(-c3cc(Cl)c(O)c(Cl)c3)nc2c1N[C@H]1CC[C@H](CN(C)C)CC1
Procedure, shortened: as §1

ralimetinib = compound: CC(C)(C)Cn1c(N)nc2ccc(-c3[nH]c(C(C)(C)C)nc3-c3ccc(F)cc3)nc21 [ralimetinib]
Procedure, shortened: as §1

[2] = compound: CC(C)(O)CC(=O)NCCn1ccc2ncnc(Nc3ccc(Oc4cccc(C(F)(F)F)c4)c(Cl)c3)c21
Procedure, shortened: as §1

[3] = compound: CC(C)C1=C2N=C(C=C(N2N=C1)NCC3=CC=CC=C3)NCCCCCCN
Procedure, shortened: as §1

[4] = compound: CC(C)C[C@@H](C=O)NC(=O)[C@H](CC(C)C)NC(=O)[C@H](CC(C)C)NC(=O)OCc1ccccc1
Procedure, shortened: as §1

pinometostat = compound: CC(C)N(C[C@H]1O[C@@H](n2cnc3c(N)ncnc32)[C@H](O)[C@@H]1O)[C@H]1C[C@@H](CCc2nc3cc(C(C)(C)C)ccc3[nH]2)C1 [pinometostat]
Procedure, shortened: as §1

[5] = compound: CC1=C(C(CC(=O)N1)C2=CC=C(C=C2)C(F)(F)F)C(=O)NC3=C(C=C4C(=C3)C=NN4)F
Procedure, shortened: as §1

[6] = compound: CC1=C(C2=C(C=C1)C(=O)C3=CC=CC=C3N2CCCN)C
Procedure, shortened: as §1

Measured: log2 fold change

MFN1 (UniProt Q8IWA4)
Chain of UniProt Q8IWA4 (Q8IWA4 whole entry, looked up): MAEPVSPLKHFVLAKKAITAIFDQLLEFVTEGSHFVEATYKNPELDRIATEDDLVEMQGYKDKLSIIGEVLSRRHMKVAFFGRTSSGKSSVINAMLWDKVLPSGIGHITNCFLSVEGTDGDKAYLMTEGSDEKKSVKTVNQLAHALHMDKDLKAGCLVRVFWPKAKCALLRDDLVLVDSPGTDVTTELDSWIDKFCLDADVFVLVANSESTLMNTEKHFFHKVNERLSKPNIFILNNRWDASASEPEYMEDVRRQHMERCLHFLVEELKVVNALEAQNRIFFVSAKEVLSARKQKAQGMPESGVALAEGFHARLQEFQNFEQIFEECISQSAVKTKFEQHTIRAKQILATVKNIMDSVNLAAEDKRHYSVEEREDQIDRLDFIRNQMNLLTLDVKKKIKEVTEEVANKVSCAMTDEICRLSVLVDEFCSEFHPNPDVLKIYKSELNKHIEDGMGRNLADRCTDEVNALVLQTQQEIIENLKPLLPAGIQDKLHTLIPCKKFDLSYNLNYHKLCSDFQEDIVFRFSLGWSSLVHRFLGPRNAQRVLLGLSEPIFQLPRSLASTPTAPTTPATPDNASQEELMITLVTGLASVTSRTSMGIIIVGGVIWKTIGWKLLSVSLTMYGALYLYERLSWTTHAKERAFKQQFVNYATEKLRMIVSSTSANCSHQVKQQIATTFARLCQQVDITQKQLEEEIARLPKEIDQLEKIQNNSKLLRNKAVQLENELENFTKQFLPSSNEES
inactive: IRAK-1-4 Inhibitor I 0.057 | ibrutinib -0.009 | [1] -0.047 | ralimetinib -0.027 | [2] -0.043 | [4] 0.078 | pinometostat 0.018 | [5] 0.015 | [6] 0.098
active: [3] -0.607

LNPK (UniProt Q9C0E8)
Chain of UniProt Q9C0E8 (Q9C0E8 whole entry, looked up): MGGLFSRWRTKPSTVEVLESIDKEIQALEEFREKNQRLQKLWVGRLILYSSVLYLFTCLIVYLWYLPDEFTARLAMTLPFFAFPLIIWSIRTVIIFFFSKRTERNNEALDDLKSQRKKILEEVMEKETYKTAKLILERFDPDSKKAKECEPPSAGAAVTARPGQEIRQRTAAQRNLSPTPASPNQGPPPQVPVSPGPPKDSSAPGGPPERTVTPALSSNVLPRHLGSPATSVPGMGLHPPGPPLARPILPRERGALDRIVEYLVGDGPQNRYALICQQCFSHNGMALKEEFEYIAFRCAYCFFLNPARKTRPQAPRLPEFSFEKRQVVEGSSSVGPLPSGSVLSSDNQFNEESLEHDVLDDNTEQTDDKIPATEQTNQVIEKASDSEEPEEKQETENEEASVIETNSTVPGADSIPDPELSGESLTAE
inactive: IRAK-1-4 Inhibitor I 0.041 | ibrutinib 0.013 | [1] 0.004 | ralimetinib -0.019 | [2] 0.016 | [3] 0.05 | [4] -0.011 | pinometostat -0.01 | [5] 0.016 | [6] -0.035

LUC7L3 (UniProt O95232)
Chain of UniProt O95232 (O95232 whole entry, looked up): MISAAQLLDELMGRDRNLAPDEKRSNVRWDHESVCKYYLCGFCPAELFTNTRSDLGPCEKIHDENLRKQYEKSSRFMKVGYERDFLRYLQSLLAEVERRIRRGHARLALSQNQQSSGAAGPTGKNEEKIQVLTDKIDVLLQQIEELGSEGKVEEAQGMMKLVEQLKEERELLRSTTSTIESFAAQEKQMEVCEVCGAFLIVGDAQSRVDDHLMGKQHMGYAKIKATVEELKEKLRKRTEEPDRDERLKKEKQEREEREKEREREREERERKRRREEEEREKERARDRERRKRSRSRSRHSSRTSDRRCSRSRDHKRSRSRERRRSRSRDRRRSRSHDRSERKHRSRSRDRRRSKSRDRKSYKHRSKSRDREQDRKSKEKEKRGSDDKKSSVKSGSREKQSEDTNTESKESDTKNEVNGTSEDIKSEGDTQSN
active: [1] -0.409
inactive: IRAK-1-4 Inhibitor I -0.123 | ibrutinib -0.037 | ralimetinib -0.024 | [2] 0.024 | [3] -0.04 | [4] 0.007 | pinometostat -0.023 | [5] -0.013 | [6] 0.109

MAGEC2 (UniProt Q9UBF1)
Chain of UniProt Q9UBF1 (Q9UBF1 whole entry, looked up): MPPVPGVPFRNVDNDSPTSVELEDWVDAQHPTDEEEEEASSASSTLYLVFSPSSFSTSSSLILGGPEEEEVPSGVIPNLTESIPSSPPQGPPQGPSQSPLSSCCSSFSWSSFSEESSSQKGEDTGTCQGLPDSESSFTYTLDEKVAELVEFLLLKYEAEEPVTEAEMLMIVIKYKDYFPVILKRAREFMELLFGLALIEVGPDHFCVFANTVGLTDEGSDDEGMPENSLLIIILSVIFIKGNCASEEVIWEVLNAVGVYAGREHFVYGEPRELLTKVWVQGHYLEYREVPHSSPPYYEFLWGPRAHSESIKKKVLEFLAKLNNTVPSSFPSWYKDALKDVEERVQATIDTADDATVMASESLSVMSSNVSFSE
inactive: IRAK-1-4 Inhibitor I -0.003 | ibrutinib -0.02 | [1] 0.108 | ralimetinib 0.093 | [2] 0.058 | [3] -0.059 | [4] 0.05 | pinometostat -0.003 | [5] -0.035
active: [6] -0.318

IL27RA (UniProt Q6UWB1)
Chain of UniProt Q6UWB1 (Q6UWB1 whole entry, looked up): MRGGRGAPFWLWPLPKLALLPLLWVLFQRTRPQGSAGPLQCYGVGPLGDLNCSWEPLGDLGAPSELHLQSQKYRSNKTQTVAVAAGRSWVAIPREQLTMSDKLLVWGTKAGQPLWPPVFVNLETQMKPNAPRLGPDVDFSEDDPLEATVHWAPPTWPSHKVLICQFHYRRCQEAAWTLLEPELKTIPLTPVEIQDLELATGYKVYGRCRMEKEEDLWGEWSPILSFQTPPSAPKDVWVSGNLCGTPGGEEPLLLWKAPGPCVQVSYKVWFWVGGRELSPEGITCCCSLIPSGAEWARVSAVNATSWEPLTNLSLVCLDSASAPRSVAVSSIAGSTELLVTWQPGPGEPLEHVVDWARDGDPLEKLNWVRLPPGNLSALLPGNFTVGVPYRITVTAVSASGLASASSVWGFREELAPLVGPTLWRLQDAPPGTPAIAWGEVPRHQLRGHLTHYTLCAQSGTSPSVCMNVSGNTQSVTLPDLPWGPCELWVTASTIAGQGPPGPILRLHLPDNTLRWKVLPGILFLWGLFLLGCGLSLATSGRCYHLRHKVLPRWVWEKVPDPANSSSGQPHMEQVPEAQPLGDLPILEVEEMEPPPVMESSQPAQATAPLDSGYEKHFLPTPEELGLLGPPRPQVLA
inactive: IRAK-1-4 Inhibitor I -0.189 | ibrutinib 0.077 | [1] 0.011 | ralimetinib 0.058 | [2] 0.005 | [3] 0.139 | [4] -0.167 | pinometostat 0.043 | [5] 0.1 | [6] 0.012

LAMP2 (UniProt P13473)
inactive: IRAK-1-4 Inhibitor I 0.063 | ibrutinib 0.042 | [1] -0.083 | ralimetinib -0.12 | [2] -0.007 | [3] -0.033 | [4] 0.004 | pinometostat -0.077 | [5] -0.139 | [6] 0.066

MFF (UniProt Q9GZY8)
inactive: IRAK-1-4 Inhibitor I 0.038 | ibrutinib 0.025 | [1] -0.228 | ralimetinib 0.018 | [2] 0.002 | [3] -0.074 | [4] 0.048 | pinometostat -0.012 | [5] 0.124 | [6] -0.042

MGST1 (UniProt P10620)
Chain of UniProt P10620 (P10620 whole entry, looked up): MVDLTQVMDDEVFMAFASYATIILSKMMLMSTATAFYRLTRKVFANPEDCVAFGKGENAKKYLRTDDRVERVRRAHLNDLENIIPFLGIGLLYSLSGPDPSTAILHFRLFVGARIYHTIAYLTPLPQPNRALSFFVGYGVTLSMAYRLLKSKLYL
inactive: IRAK-1-4 Inhibitor I 0.002 | ibrutinib 0.033 | [1] 0.064 | ralimetinib -0.01 | [2] -0.001 | [3] -0.004 | [4] 0.011 | pinometostat -0.074 | [5] 0.032 | [6] 0.054

LPGAT1 (UniProt Q92604)
Chain of UniProt Q92604 (Q92604 whole entry, looked up): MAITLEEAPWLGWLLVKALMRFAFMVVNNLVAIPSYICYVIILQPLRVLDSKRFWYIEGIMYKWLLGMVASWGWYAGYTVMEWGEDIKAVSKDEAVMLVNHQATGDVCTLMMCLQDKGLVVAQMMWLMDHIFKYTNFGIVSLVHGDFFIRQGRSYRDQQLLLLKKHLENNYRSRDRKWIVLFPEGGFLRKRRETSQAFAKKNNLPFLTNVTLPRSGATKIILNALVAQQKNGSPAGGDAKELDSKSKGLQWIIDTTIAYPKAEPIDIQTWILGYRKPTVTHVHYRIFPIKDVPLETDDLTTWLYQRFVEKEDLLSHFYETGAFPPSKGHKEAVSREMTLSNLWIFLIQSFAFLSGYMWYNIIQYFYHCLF
inactive: IRAK-1-4 Inhibitor I -0.115 | ibrutinib -0.05 | [1] 0.064 | ralimetinib 0.041 | [2] -0.066 | [3] -0.277 | [4] -0.057 | pinometostat 0.013 | [5] 0.037 | [6] 0.069

MED7 (UniProt O43513)
Chain of UniProt O43513 (O43513 whole entry, looked up): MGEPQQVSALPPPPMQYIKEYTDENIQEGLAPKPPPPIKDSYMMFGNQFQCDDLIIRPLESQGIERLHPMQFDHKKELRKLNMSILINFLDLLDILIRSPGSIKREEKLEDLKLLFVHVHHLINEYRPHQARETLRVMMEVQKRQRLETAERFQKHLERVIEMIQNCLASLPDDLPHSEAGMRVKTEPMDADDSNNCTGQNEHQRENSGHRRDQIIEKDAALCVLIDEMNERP
inactive: IRAK-1-4 Inhibitor I 0.042 | ibrutinib 0.042 | [1] 0.001 | ralimetinib 0.113 | [2] 0.022 | [3] -0.078 | [4] -0.068 | pinometostat 0.113 | [6] 0.119
active: [5] 0.403

MIEF1 (UniProt L0R8F8)
inactive: IRAK-1-4 Inhibitor I 0.071 | ibrutinib 0.065 | [1] 0.022 | ralimetinib -0.004 | [2] 0.011 | [3] -0.021 | [4] -0.053 | pinometostat -0.005 | [5] 0.052 | [6] -0.004

ITIH4 (UniProt Q14624)
inactive: IRAK-1-4 Inhibitor I 0.043 | ibrutinib 0.147 | [1] 0.041 | ralimetinib -0.044 | [2] 0.17 | [3] 0.045 | [4] -0.113 | pinometostat -0.117 | [5] 0.251 | [6] -0.148

KIF21A isoform 4 (UniProt Q7Z4S6)
inactive: IRAK-1-4 Inhibitor I -0.025 | ibrutinib -0.053 | [1] -0.054 | ralimetinib 0.035 | [2] -0.062 | [3] -0.009 | [4] 0.084 | pinometostat 0.144 | [5] 0.01 | [6] 0.096

LPIN1 isoform 7 (UniProt Q14693)
Chain of UniProt Q14693 (Q14693 whole entry, looked up): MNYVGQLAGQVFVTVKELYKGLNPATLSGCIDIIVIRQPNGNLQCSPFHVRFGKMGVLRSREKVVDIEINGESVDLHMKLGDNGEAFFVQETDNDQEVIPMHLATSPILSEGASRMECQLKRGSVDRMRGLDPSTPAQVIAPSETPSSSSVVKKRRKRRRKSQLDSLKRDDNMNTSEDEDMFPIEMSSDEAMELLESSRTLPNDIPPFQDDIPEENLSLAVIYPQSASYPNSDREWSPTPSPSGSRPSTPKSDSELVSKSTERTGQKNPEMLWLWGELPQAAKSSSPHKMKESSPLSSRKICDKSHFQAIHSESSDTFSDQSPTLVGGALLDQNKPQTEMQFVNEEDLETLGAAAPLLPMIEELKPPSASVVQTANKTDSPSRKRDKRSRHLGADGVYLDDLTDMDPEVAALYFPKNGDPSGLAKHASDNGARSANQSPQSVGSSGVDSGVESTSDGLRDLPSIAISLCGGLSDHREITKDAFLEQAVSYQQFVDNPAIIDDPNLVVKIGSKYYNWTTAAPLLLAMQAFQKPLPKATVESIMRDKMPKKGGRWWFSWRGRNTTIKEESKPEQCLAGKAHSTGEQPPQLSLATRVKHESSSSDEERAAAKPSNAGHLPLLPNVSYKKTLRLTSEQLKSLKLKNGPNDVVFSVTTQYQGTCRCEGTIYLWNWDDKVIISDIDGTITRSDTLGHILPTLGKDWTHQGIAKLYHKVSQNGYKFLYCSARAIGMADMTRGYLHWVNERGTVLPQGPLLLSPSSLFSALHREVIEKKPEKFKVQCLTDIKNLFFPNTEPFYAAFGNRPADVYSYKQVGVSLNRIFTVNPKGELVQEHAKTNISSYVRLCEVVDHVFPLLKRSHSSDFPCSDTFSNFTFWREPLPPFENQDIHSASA
active: [1] -0.379
inactive: IRAK-1-4 Inhibitor I 0.035 | ibrutinib 0.029 | ralimetinib 0.016 | [2] -0.033 | [3] -0.054 | [4] 0.046 | pinometostat 0.082 | [5] 0.092 | [6] 0.006

LARP7 isoform 3 (UniProt Q4G0J3)
Chain of UniProt Q4G0J3 (Q4G0J3 whole entry, looked up): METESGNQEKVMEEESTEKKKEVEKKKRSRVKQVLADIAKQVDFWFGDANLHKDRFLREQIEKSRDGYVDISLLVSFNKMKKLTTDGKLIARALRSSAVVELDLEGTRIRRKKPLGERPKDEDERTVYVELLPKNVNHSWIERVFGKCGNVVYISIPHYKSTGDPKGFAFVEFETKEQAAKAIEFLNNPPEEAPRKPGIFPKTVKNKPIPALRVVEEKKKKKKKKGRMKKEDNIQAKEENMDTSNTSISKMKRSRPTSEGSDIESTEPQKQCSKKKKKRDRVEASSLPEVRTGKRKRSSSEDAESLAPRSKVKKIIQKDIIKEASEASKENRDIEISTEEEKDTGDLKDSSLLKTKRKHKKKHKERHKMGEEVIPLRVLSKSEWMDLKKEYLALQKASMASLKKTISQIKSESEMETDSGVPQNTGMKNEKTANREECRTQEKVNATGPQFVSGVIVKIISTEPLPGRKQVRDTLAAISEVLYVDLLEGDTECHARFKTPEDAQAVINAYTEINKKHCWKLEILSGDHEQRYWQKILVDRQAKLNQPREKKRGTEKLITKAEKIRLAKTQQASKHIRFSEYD
inactive: IRAK-1-4 Inhibitor I -0.061 | ibrutinib 0.031 | [1] 0.063 | ralimetinib 0.111 | [2] 0.021 | [3] -0.246 | [4] -0.057 | pinometostat 0.05 | [5] -0.063
active: [6] -0.383
